Measured values as given in PubChem BioAssay.
Active and inactive are the calls of the source.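 The calls were made as follows, unless noted: active = fluorescence slope after compound addition differing from the mean of all screened samples at 99.7% confidence, in either direction; inactive = the rest.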

What was measured:
[1] = inhibitors of TNFa-induced NFkB p65 translocation, primary screen, imaging, HUVEC, MLSMR starter and 10KST1 sets (AID 438;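 active = inhibition above 20% together with a positive visual image hit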;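 also: compound added about 3h40 before a 20 min TNFalpha stimulation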;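 as to inhibition: signal is the nuclear over cytoplasmic p65 intensity ratio per well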); settings: HUVEC TNFa-induced p65 nuclear translocation; cell count: measured here: nuclei count (cytotoxicity indicator), at 2.08 µM; inhibition: at 2 µM, stronger effect = higher value, 0% TNFa-plus-vehicle, 100% no-TNFa wells
[2] = inhibitors of mutant huntingtin aggregation, primary screen, imaging, exon1htt(103Q)mCFP cells, high-content imaging (AID 483;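 active = visual image review flags a hit and inhibition of aggregation exceeds 20%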;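 also: compound exposure lasted 3 days before fixation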;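 as to nuclei count: percent of the per-plate median nuclei count of sample wells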); settings: exon1htt(103Q)mCFP cell line, aggregate imaging, at 2 µM; inhibition of aggregation: stronger effect = higher value; nuclei count: measured here: cell count, toxicity
[3] = inhibitors of E-selectin induction by TNFa, primary screen, imaging, HUVEC, immunofluorescence, MLSMR starter and 10KST1 sets (AID 487;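 active = visually confirmed hit in the image check and inhibition above 20%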;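 as to inhibition: signal is fraction of cell area covered by stained E-selectin grains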;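 as to nuclei count: 100% = median nuclei count of all wells on the same plate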); settings: HUVEC TNFalpha-induced E-selectin immunofluorescence imaging, at 2 µM; inhibition: stronger effect = higher value; nuclei count: measured here: cell number, toxicity
[4] = biological target: Voltage-gated potassium channel subunit beta-2 (Rattus norvegicus) (UniProt P62483); experiment: KvBeta enzyme negative modulators, primary screen, biochemical, NADPH fluorescence (AID 622;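 active = fluorescence slope higher than the sample average by over 3 SD, cut at about -0.22 in these data, passing the limit was not always enough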;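 also: slope of raw intensity against log time taken from 70 to 1610 s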); settings: recombinant KvBeta, 4-cyanobenzaldehyde reduction, at 10 µM, stronger effect = higher value
[5] = biological target: Voltage-gated potassium channel subunit beta-2 (Rattus norvegicus) (UniProt P62483); experiment: KvBeta positive modulators, primary screen, biochemical, NADPH fluorescence (AID 623;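 active = NADPH fluorescence slope more negative than the mean of all samples by about 3 SD, 99.7% confidence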;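 also: fluorescence intensity change per second fitted from 20 to 320 s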); settings: Recombinant KvBeta, NADPH fluorescence decrease slope, 10 min; at 10 µM; stronger effect = lower value
[6] = biological target: Alpha-2C adrenergic receptor (Homo sapiens) (UniProt P18825); experiment: modulators of alpha2C/GIRK thallium flux, primary screen, cell-based, HEK293 alpha2C/GIRK1/2 (AID 624); settings: thallium flux BTC fluorescence, at 10 µM, actives lie on both sides;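 also: slope of fluorescence ratio to pre-addition baseline per second over 15 to 24 s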
[7] = inhibitors of Sendai virus-induced IRF3 signaling, primary screen, TLR/RLR signaling modifier project, cell-based, Sendai virus stimulus, luciferase, 10K MLSCN set (AID 602276;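 active = inhibition at or above 50% at 10 µM; inactive = inhibition below 50%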;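 also: firefly luciferase from ISG56 promoter only with Renilla not read in this screen; 0% = Sendai virus plus DMSO and 100% = medium plus DMSO without virus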); settings: HEK293 RL24 IRF3 luciferase reporter, at 10 µM, stronger effect = higher value
[8] = inhibitors of poly I:C-induced TLR3 signaling, primary screen, cell-based, poly I:C stimulus, luciferase, 10K MLSCN set (AID 602277;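 active = inhibition of the reporter signal at or above 50%; inactive = inhibition below 50%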); settings: HEK293-TLR3 RL24 IRF3 luciferase reporter, at 10 µM, stronger effect = higher value

Alpha-2C adrenergic receptor (Homo sapiens), sequence (P18825 whole entry, looked up): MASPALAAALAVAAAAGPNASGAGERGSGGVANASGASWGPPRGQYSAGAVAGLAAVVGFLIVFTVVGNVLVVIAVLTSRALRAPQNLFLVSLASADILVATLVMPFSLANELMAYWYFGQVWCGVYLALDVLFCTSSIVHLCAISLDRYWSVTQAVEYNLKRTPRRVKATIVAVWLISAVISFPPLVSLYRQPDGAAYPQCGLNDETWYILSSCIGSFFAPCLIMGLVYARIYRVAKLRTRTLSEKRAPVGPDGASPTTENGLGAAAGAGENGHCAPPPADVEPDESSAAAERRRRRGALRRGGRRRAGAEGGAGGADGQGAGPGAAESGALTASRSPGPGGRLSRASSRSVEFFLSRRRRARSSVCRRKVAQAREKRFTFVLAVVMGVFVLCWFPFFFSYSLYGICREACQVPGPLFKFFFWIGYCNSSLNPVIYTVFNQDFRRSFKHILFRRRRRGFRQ
Voltage-gated potassium channel subunit beta-2 (Rattus norvegicus), sequence (P62483 whole entry, looked up): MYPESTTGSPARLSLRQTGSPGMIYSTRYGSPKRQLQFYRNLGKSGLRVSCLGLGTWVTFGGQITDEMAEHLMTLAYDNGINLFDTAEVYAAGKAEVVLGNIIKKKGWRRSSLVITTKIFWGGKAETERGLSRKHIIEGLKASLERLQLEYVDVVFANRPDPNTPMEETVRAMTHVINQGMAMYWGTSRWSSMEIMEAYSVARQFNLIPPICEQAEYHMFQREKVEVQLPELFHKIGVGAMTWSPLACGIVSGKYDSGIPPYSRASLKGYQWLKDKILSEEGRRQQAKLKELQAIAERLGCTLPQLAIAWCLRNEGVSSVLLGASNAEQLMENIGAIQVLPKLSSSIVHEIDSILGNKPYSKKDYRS

Compound | cell count [1] | inhibition [1] | inhibition of aggregation [2] | nuclei count [2] | inhibition [3] | nuclei count [3] | fluorescence slope [4] | NADPH fluorescence slope [5] | slope [6] | inhibition [7] | inhibition [8]
Cc1ccc2[nH]c(=O)c3cc(C(=O)NCCN4CCN(C)CC4)sc3c2c1 | 526 | -0.5% (inactive) | 2.4% (inactive) | 60% | -14.1% (inactive) | 116% | -0.229 (active) | -4.2e-06 (inactive) | 0.00573 (inactive) | 10.4% (inactive) | 90.4% (active)
COCC(C)NC(=O)NC(=O)c1ccc(Cl)cc1 (stereo not drawn) | 715 | 0.4% (inactive) | 10.2% (inactive) | 100% | -67.6% (inactive) | 98.3% | -0.476 (inactive) | 2.1e-05 (inactive) | 0.00585 (inactive) | 14.1% (inactive) | 12.5% (inactive)
COC(=O)c1cc(OC)c(OC)cc1NC(=O)CCC1CCCC1 | 452 | 3.7% (inactive) | 14.1% (inactive) | 104% | -78.6% (inactive) | 101% | -0.637 (inactive) | -1e-05 (inactive) | 0.00682 (inactive) | 12.6% (inactive) | 22.5% (inactive)
O=C1N(CCCCN2C(=O)C3(OCCO3)c3ccccc32)c2ccccc2C12OCCO2 | 578 | -18.8% (inactive) | -8.4% (inactive) | 104% | -60.9% (inactive) | 112% | -0.381 (inactive) | 2.4e-05 (inactive) | 0.00398 (inactive) | 9.05% (inactive) | 16.5% (inactive)
Cc1ccc(CCNC(=O)CC2Oc3ccc(C)cc3NC2=O)cc1 (stereo not drawn) | 644 | 5.5% (inactive) | -11.9% (inactive) | 105% | -33.5% (inactive) | 124% | -0.558 (inactive) | 1.2e-05 (inactive) | 0.00676 (inactive) | -18.4% (inactive) | 2.52% (inactive)
COCc1ccccc1Cn1cnc2c1c(=O)n(C)c(=O)n2C | 346 | 2% (inactive) | -1.8% (inactive) | 107% | 25.6% (inactive) | 112% | -0.469 (inactive) | -3.6e-05 (inactive) | 0.00626 (inactive) | 2.14% (inactive) | 12.6% (inactive)
Cc1noc(/C=C/N(C)C)c1S(=O)(=O)N1CCc2ccccc21 | 611 | 3.4% (inactive) | 24.9% (inactive) | 89.8% | -60.7% (inactive) | 115% | -0.558 (inactive) | -8.6e-06 (inactive) | 0.00715 (inactive) | -1.69% (inactive) | 55.2% (active)
C#CCNc1c(C)c(C)nc2ncnn12 | 306 | -9.4% (inactive) | 32.2% (inactive) | 86.1% | -44.2% (inactive) | 89.3% | -0.592 (inactive) | -3.6e-05 (inactive) | 0.00371 (inactive) | 14.5% (inactive) | 9.86% (inactive)
COc1ccc(CCNC(=O)CSc2nncn2N)cc1OC | 641 | -3.2% (inactive) | 24.1% (inactive) | 81.6% | -29.4% (inactive) | 122% | -0.345 (inactive) | -1.6e-05 (inactive) | 0.00364 (inactive) | 12.1% (inactive) | 21.1% (inactive)
Cc1ccc(OCc2nnc(SCC(=O)N3CCOCC3)n2C)cc1 | 594 | -12.9% (inactive) | 6.8% (inactive) | 104% | -58.9% (inactive) | 116% | -0.372 (inactive) | -1.9e-05 (inactive) | 0.00543 (inactive) | -1.5% (inactive) | 6.14% (inactive)
CC1=Nn2c(nnc2-c2ccc(F)cc2)SC1 | 340 | -2.4% (inactive) | 4% (inactive) | 107% | -66% (inactive) | 95.6% | -0.33 (inactive) | -4.3e-05 (inactive) | 0.00575 (inactive) | -12.4% (inactive) | -3.16% (inactive)
Cc1cc(NC(=O)CCC(=O)N(CC(=O)NC2CCCC2)Cc2ccc(F)cc2)no1 | 402 | 0.8% (inactive) | -35.1% (inactive) | 103% | -48.3% (inactive) | 122% | -0.421 (inactive) | -3.6e-05 (inactive) | 0.00498 (inactive) | 14.9% (inactive) | 13.1% (inactive)
CS(=O)(=O)c1ccc2nc(NC(=O)C3C4C=CC(C4)C3C(=O)O)sc2c1 (stereo not drawn) | 475 | 12.5% (inactive) | 0.5% (inactive) | 96.1% | -113% (inactive) | 115% | -0.41 (inactive) | 1e-05 (inactive) | 0.00376 (inactive) | 1.15% (inactive) | 6.4% (inactive)
CCOC(=O)N1CCN(c2cc(=O)n(-c3ccccc3Cl)c(=O)[nH]2)CC1 | 553 | -7.4% (inactive) | 12.5% (inactive) | 84.2% | 15% (inactive) | 90.2% | -0.581 (inactive) | -4.3e-05 (inactive) | 0.00703 (inactive) | -11.4% (inactive) | 11.8% (inactive)
CCOC(=O)c1ccc(N2Cc3cc(C)c(C)cc3C2)cc1O | 744 | 2.9% (inactive) | 6.2% (inactive) | 92.7% | -36.2% (inactive) | 119% | -0.457 (inactive) | -1.3e-05 (inactive) | 0.00595 (inactive) | -26.7% (inactive) | -52.7% (inactive)
Cc1cccc(NC(=O)CSc2nnc(-c3cc(C)n(-c4ccccc4)c3C)o2)c1C | 590 | -16.6% (inactive) | -14.8% (inactive) | 48% | -27.3% (inactive) | 111% | -0.6 (inactive) | -1.4e-05 (inactive) | 0.00877 (inactive) | 5.08% (inactive) | 52.9% (active)
Cn1c(=O)[nH]c(=O)c2[nH]c(NCCCN3CCOCC3)nc21 | 572 | 4.8% (inactive) | 8% (inactive) | 92.2% | -36.4% (inactive) | 112% | -0.613 (inactive) | -1.9e-05 (inactive) | 0.00608 (inactive) | 9.97% (inactive) | 14.9% (inactive)
COc1cc(SC)ccc1C(=O)Nc1ccon1 | 461 | -10.3% (inactive) | -0.3% (inactive) | 93% | 20.1% (inactive) | 91.2% | -0.608 (inactive) | 2.8e-05 (inactive) | 0.00729 (inactive) | -57.7% (inactive) | -144% (inactive)
Cc1ccc(S(=O)(=O)N2CCC(C(=O)N3CCC[C@H]3C(=O)NCc3ccccc3)CC2)cc1 | 340 | 3.6% (inactive) | -6.4% (inactive) | 108% | -35% (inactive) | 133% | -0.453 (inactive) | 8.3e-05 (inactive) | 0.00735 (inactive) | 13.5% (inactive) | 23.1% (inactive)
CCOC(=O)CSc1nnc(-c2ccc(Cl)cc2Cl)o1 | 376 | 1.9% (inactive) | -9.2% (inactive) | 93.8% | -57.5% (inactive) | 116% | -0.405 (inactive) | -2.6e-05 (inactive) | 0.00557 (inactive) | 4.99% (inactive) | 2.18% (inactive)
Cc1ccc(C)c2[nH]c(=O)c(CCNC(=O)CC(C)(C)C)cc12 | 650 | -5.3% (inactive) | 33.1% (inactive) | 63.8% | 16.6% (inactive) | 90.8% | -0.557 (inactive) | -5.3e-05 (inactive) | 0.00614 (inactive) | 4.63% (inactive) | 16.5% (inactive)
COc1ccc2nc(SCC(=O)NC(C)C)[nH]c2c1 | 626 | 1.4% (inactive) | -0.8% (inactive) | 104% | -35.2% (inactive) | 107% | -0.478 (inactive) | 5.9e-05 (inactive) | 0.0062 (inactive) | -7.68% (inactive) | -5% (inactive)
CCOc1cc(-c2nc3ccccn3c2NCC2CCCO2)ccc1O (stereo not drawn) | 406 | -0.9% (inactive) | -2.6% (inactive) | 94.3% | -97% (inactive) | 83.1% | -0.091 (active) | -2.7e-05 (inactive) | 0.00327 (inactive) | -9.84% (inactive) | -3.91% (inactive)
Cc1cc(=O)oc2cc(OCC#N)ccc12 | 823 | -2.9% (inactive) | -19.8% (inactive) | 95.4% | -66.4% (inactive) | 128% | -0.521 (inactive) | -3.5e-05 (inactive) | 0.0067 (inactive) | 8.92% (inactive) | 27.1% (inactive)
Cn1cc(-c2nc3ccccc3[nH]2)c2ccccc21 | 250 | 2.1% (inactive) | 33.7% (inactive) | 82.6% | 55.1% (inactive) | 83.3% | -0.416 (inactive) | -6e-05 (inactive) | 0.00369 (inactive) | -9.53% (inactive) | -51.2% (inactive)
COc1ccc(-c2cc(C(F)(F)F)n3ncc(C(=O)NCC4CCCO4)c3n2)cc1 (stereo not drawn) | 669 | 6.7% (inactive) | -1% (inactive) | 67.5% | 57.7% (inactive) | 95.2% | -0.00373 (active) | 2e-06 (inactive) | 0.00552 (inactive) | 13.6% (inactive) | 25.3% (inactive)
COc1ccc(C(N)=O)cc1N | 413 | 2.5% (inactive) | -8.6% (inactive) | 98.3% | -40.2% (inactive) | 118% | -0.45 (inactive) | 2.7e-05 (inactive) | 0.00578 (inactive) | -5.97% (inactive) | 8.78% (inactive)
CCOc1ccc(-c2nnc(N)s2)cc1 | 432 | -3.8% (inactive) | 29.9% (inactive) | 61.4% | -8.1% (inactive) | 90.5% | -0.493 (inactive) | -0.000137 (inactive) | 0.00563 (inactive) | -27% (inactive) | -78.8% (inactive)
